Measurements published in PubChem BioAssay (Tox21).
Inconclusive results are not listed. Activity calls are given as the source filed them. Calls come from the whole dose curve; as a rule, active = well fitted activation curve with a large enough effect in the signal ratio in the repeat runs, with a control signal flat (not every such curve was filed as active); inconclusive = weak or mixed curves; inactive = flat fitted curve, though single readings scatter; the % refers to the signal ratio.

Assay: qHTS assay for small molecule activators of the heat shock response signaling pathway (AID 743210)
Conditions: HeLa HSE-bla reporter, beta-lactamase ratio, 5 h; series mostly up to 62.6 µM; activation: at the top concentration
Source text: U.S. Tox21 Program National Center for Advancing Translational Sciences [NCATS] NIH Chemical Genomics Center [NCGC] U.S. Environmental Protection Agency [EPA] National Institutes of Environmental Health Sciences [NIEHS] National Toxicology Program [NTP] U.S. Food and Drug Administration [FDA] Tox21 Assay Overview: Various chemicals, environmental and physiological stress conditions may lead to the activation of heat shock response/ unfolded protein response (HSR/UPR). There are three heat shock transcription factors (HSFs) (HSF-1, -2, and -4) mediating transcriptional regulation of the human HSR. To identify the compounds that activate HSR signaling, HSE-bla HeLa cell line (Invitrogen, Carlsbad, CA, USA) containing a beta-lactamase reporter gene under the control of the heat shock response elements was used to screen the Tox21 10K compound library.
Tox21 Assay Protocol Summary: The CellSensor HSE-bla HeLa cells (Invitrogen, Carlsbad, CA, USA) were dispensed at 1500 cells/6uL/well into 1536-well black wall/clear bottom plates using a Multidrop combi (Thermo Fisher Scientific, Waltham, MA) dispenser. After the assay plates were incubated at 37 C and 5% CO2 overnight, 23 nL of compounds dissolved in DMSO, positive controls or DMSO only was transferred to the assay plate by a Pintool station (Kalypsys, San Diego, CA). The plates were incubated at 37 C for 5 h. After 1 uL of LiveBLAzerTM B/G FRET substrate was added using a Flying Reagent Dispenser (Beckman Coulter, Indianapolis, IN, USA), the plates were incubated at room temperature for 2.5 h, and fluorescence intensity was measured by an Envision plate reader (PerkinElmer, Shelton, CT).
% is set by controls: 0 for no effect and ±100 for the full control effect.

| SMILES | activation | outcome |
| --- | --- | --- |
| CCCCCSCCCCC | -0.938% (inactive) | – |
| O=C1CCCCCCCCCCCN1 | – | inactive |
| CCCCCCOC(=O)CCCCC(=O)OCCCCCC | -0.954% (inactive) | – |
| CC(C)(C)c1nnc(NS(=O)(=O)c2ccccc2)s1 | -0.0235% (inactive) | – |
| CCSC(=O)N(CC(C)C)CC(C)C | -1.18% (inactive) | – |
| Nc1c2c(nc3ccccc13)CCCC2O (stereo not given) | -0.0025% (inactive) | – |
| CC(=O)Nc1ccc(S(N)(=O)=O)cc1 | -0.165% (inactive) | – |
| N=C(N)c1ccc(OCCCOc2ccc(C(=N)N)cc2)cc1 | -1.67% (inactive) | – |
| NC(=O)c1ccc(N)cc1 | -2.77% (inactive) | – |
| COC(=O)[C@@H](N)Cc1ccc(O)c(O)c1 | 0.355% (inactive) | – |
| CCc1cccc2c(CCO)c[nH]c12 | -0.933% (inactive) | – |
| O=C(O)CCCc1ccccc1 | -1.35% (inactive) | – |
| CCN(CC)CCNC(=O)c1cc(S(C)(=O)=O)ccc1OC | 0% (inactive) | – |
| CC/C=C\CCOC(C)=O | 0.629% (inactive) | – |
| CC(=O)c1ccccc1O | -0.456% (inactive) | – |
| COc1ccccc1OCC(O)CN1CCN(CC(=O)Nc2c(C)cccc2C)CC1 (stereo not given) | 0.751% (inactive) | – |
| CCCCCCCCCCCCCC=O | -0.951% [at 5.95 µM] (inactive) | – |
| C=C(C)C(=O)OCCCCCCCC(C)C | 0.199% [at 81.1 µM] (inactive) | – |
| CCN(CC)CCOCCOC(=O)C1(c2ccccc2)CCCC1 | -1.66% (inactive) | – |
| CCOC(=O)CCC(C)=O | -0.915% (inactive) | – |

| SMILES | activation | outcome |
| --- | --- | --- |
| CCOc1ccc(C(=O)OCCN(CC)CC)cc1 | -0.516% (inactive) | – |
| CC(=O)Nc1c(I)cc(I)c(C(=O)O)c1I | 0.183% (inactive) | – |
| CCCCOCCOCCOCc1cc2c(cc1CCC)OCO2 | – | inactive |
| COC(=O)C1=C(C)NC(C)=C(C(=O)OC)C1c1ccccc1[N+](=O)[O-] | 0.178% (inactive) | – |
| CC(C)CCCC(C)N (stereo not given) | -0.0766% (inactive) | – |
| CC(C)OC(=O)c1ccccc1 | -0.753% [at 81.1 µM] (inactive) | – |
| C=C(C)CS(=O)(=O)O | 0.0919% (inactive) | – |
| CC(=O)N(CC(O)CO)c1c(I)c(C(=O)NCCO)c(I)c(C(=O)NCC(O)CO)c1I (stereo not given) | 0.975% (inactive) | – |
| CCCCCCCCCCCCN(CCCCCCCCCCCC)CCCCCCCCCCCC | -0.766% (inactive) | – |
| COc1cc(C(=O)N2CCCCCCC2)cc(OC)c1OC | -2.04% (inactive) | – |
| O=C(O)COc1nn(Cc2ccccc2)c2ccccc12 | -0.901% (inactive) | – |
| Cn1c(N)c(N=O)c(=O)n(C)c1=O | -0.273% [at 81.1 µM] (inactive) | – |
| C=CCCCCCCCCC=O | 3.13% (inactive) | – |
| Cc1sccc1Br | 0.35% (inactive) | – |
| COc1c(N2C[C@@H]3CCCN[C@@H]3C2)c(F)cc2c(=O)c(C(=O)O)cn(C3CC3)c12 | 0.575% (inactive) | – |
| CCC(=O)OC(C)c1ccccc1 (stereo not given) | -0.702% (inactive) | – |
| COc1nc(N)nc2c1ncn2[C@@H]1O[C@H](CO)[C@@H](O)[C@@H]1O | -1.79% (inactive) | – |
| FC(F)OC(Cl)C(F)(F)F (stereo not given) | -1.69% (inactive) | – |
| CC(C)(c1ccc(O)cc1)c1ccc(O)cc1 | – | inactive |
| C=COCC1CCC(CO)CC1 (stereo not given) | -0.296% (inactive) | – |
